# Results as given in the supplement of paper PMC12339681.
# Where a name gives a salt, the structure may show the parent alone.
# System: PBMC-derived induced microglia-like cells (piMGLC)
# Experiment: synaptosome phagocytic index relative to DMSO control (fraction of DMSO); higher = more phagocytosis
# Settings: concentration: 10 uM (2 uM for compounds listed in Table S2); pretreatment time: 24 h; assay time: 3 h
# Protocol: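 PBMC-derived induced microglia-like cells (piMGLCs) in 96-well plates were pretreated for 24 h with CNS-penetrant library compounds (MedChemExpress HY-L028), mostly at 10 uM; Table S2 lists 9 compounds at 2 uM. pHrodo-Red-labelled human iPSC-neuron synaptosomes (3 ug/well) were then added for 3 h, and cells were fixed and imaged by confocal microscopy. Phagocytic index (synaptosome area / cell count, CellProfiler) is a mean over 3 replicate wells on different plates, normalized to the DMSO control. Compounds leaving <10% of DMSO cell count were marked toxic and given no value.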
row,SMILES,synaptosome phagocytic index
1,COc1cc2ncnc(Nc3ccc(F)c(Cl)c3)c2cc1OCCCN1CCOCC1 [Gefitinib],1.24
2,CC1=C(/C=C/C(C)=C/C=C/C(C)=C/C(=O)O)C(C)(C)CCC1 [Retinoic_acid],0.339
3,CCc1cc(C(N)=S)ccn1 [Ethionamide],0.996
4,NC(=O)OCC(COC(N)=O)c1ccccc1 [Felbamate],0.618
5,CCN(CC)C(=O)[C@@]1(c2ccccc2)C[C@H]1CN [Milnacipran_((1S-cis)_hydrochloride)],0.67
6,COc1c(N2CCNC(C)C2)c(F)cc2c(=O)c(C(=O)O)cn(C3CC3)c12 (stereo not given) [Gatifloxacin],0.702
7,CN1CC[C@H](c2c(O)cc(O)c3c(=O)cc(-c4ccccc4Cl)oc23)[C@H](O)C1 [Flavopiridol],0.936
8,CC(C)(C)CCN1C[C@@H]2C(CNC(=O)c3cc(Cl)cc(Cl)c3)[C@@H]2C1 (stereo not given in full),0.191
9,C[C@H](N=C(NC#N)Nc1cccc2ncccc12)c1ccccc1,0.994
10,O=C(c1cc(Cc2n[nH]c(=O)c3ccccc23)ccc1F)N1CCN(C(=O)C2CC2)CC1 [Olaparib],0.997
11,NC(=O)NO [Hydroxyurea],0.555
12,CC(C)CCN(CCC(C)C)C(=O)c1ccc2nc(-c3ccc(C#N)cc3)c(CCCN3CCCC3)n2c1,0.408
13,CCNc1nc(Nc2cc(F)c(C(=O)N3CCOCC3)cc2OC)ncc1C(F)(F)F [GNE-7915_(tosylate)],0.359
14,CC(C)Nc1cccnc1N1CCN(C(=O)c2cc3cc(NS(C)(=O)=O)ccc3[nH]2)CC1 [Delavirdine_(mesylate)],0.749
15,CC(C)CCn1c(CN2CCN(C(=O)C3CC3)CC2)nc2c1c(=O)n(C)c(=O)n2C,0.707
16,Nc1cc(C(F)(F)F)c(-c2cc(N3CCOCC3)nc(N3CCOCC3)n2)cn1 [Buparlisib],1.13
17,O=C1CCC(N2C(=O)c3ccccc3C2=O)C(=O)N1 (stereo not given) [Thalidomide],0.811
18,C=CC(N)CCC(=O)O (stereo not given) [Vigabatrin],0.918
19,CO[C@H]1C(=O)[C@]2(C)[C@@H](OC)C[C@H]3OC[C@@]3(OC(C)=O)[C@H]2[C@H](OC(=O)c2ccccc2)[C@]2(O)C[C@H](OC(=O)[C@H](O)[C@@H](NC(=O)OC(C)(C)C)c3ccccc3)C(C)=C1C2(C)C [Cabazitaxel],0.833
20,CO[C@H]1C[C@@H]2CC[C@@H](C)[C@@](O)(O2)C(=O)C(=O)N2CCCC[C@H]2C(=O)O[C@H]([C@H](C)C[C@@H]2CC[C@@H](O)[C@H](OC)C2)CC(=O)[C@H](C)/C=C(\C)[C@@H](O)[C@@H](OC)C(=O)[C@H](C)C[C@H](C)/C=C/C=C/C=C/1C [Rapamycin],0.285

row,SMILES,synaptosome phagocytic index
1,CN(C)CC(c1ccc(O)cc1)C1(O)CCCCC1 (stereo not given) [Desvenlafaxine_(succinate_hydrate)],1.11
2,C[C@H](C(=O)O)c1cccc(C(=O)c2ccccc2)c1 [S-(+)-Ketoprofen],0.724
3,CC(C)Cc1ccc(C(C)C(=O)O)cc1 (stereo not given) [Ibuprofen],0.74
4,CCc1nc(N)nc(N)c1-c1ccc(Cl)cc1 [Pyrimethamine],1.01
5,CC1OC2(CS1)CN1CCC2CC1 (stereo not given) [Cevimeline_(hydrochloride_hemihydrate)],0.63
6,CCC(C)n1ncn(-c2ccc(N3CCN(c4ccc(OCC5COC(Cn6cncn6)(c6ccc(Cl)cc6Cl)O5)cc4)CC3)cc2)c1=O (stereo not given) [Itraconazole],0.377
7,CN1CC[C@H](c2c(O)cc(O)c3c(=O)cc(-c4ccccc4Cl)oc23)[C@H](O)C1 [Flavopiridol_(Hydrochloride)],0.995
8,CC(=O)OCC(=O)[C@@]1(O)[C@H](C)C[C@H]2[C@@H]3CCC4=CC(=O)C=C[C@]4(C)[C@@]3(F)[C@@H](O)C[C@@]21C [Dexamethasone_acetate],0.776
9,Nc1cc(C(F)F)c(-c2nc(N3C4CCC3COC4)nc(N3C4CCC3COC4)n2)cn1,0.347
10,COCc1ccc(-c2ccc(N(C[C@@H](N)[C@@H](C)OC)C(=O)[C@@H]3C[C@H]3c3ccccn3)cc2)cc1,0.794
11,CC(C)OC(=O)NC1CCN(Cc2cc(Cl)c3cccnc3c2O)CC1,0.609
12,Cn1c(OCC2CCC(C(F)(F)F)CC2)nn2c(C3CCOCC3)ncc2c1=O (stereo not given),0.831
13,CN(C)C(=O)c1cc2cnc(Nc3ccc(N4CCNCC4)cn3)nc2n1C1CCCC1 [Ribociclib],0.78
14,CN(C)CCc1c[nH]c2ccc(CS(=O)(=O)N3CCCC3)cc12 [Almotriptan_(malate)],0.882
15,CCOc1nc2cccc(C(=O)O)c2n1Cc1ccc(-c2ccccc2-c2nnn[nH]2)cc1 [Candesartan],1.1
16,CC(C)c1nc(CN(C)C(=O)N[C@H](C(=O)N[C@@H](Cc2ccccc2)C[C@H](O)[C@H](Cc2ccccc2)NC(=O)OCc2cncs2)C(C)C)cs1 [Ritonavir],0.742
17,CC(=O)OCC[N+](C)(C)C [Acetylcholine_(chloride)],0.587
18,O=C(O)Cc1nn(Cc2nc3cc(C(F)(F)F)ccc3s2)c(=O)c2cscc12,0.982
19,COc1ccccc1OCC(O)COC(N)=O (stereo not given) [Methocarbamol],0.902
20,Cn1cc(-c2ccncc2)c(-c2ccc(OCc3ccc4ccccc4n3)cc2)n1 [Mardepodect],0.723
